Test results reported in PubChem BioAssay (NCI).
Compounds without any hit were thinned out: in the full panel of roughly 83,000, 20% have a hit.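 Interpretation: 100, growth as untreated; towards 0, rising growth inhibition; 0, no net growth; 0 to -100, cell death. Compounds scoring below 10 were considered active.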 Values without a mark were called inactive. Calls of active or inactive are those of the source.

What follows are compounds tested on MDA-MB-468 breast (assay: NCI-60 one-dose screen, 48 h (100 = growth as untreated, 0 = no growth, -100 = all killed)). Conditions: 10 µM unless noted.

Structure (SMILES)	growth
O=C(O)c1ccccc1NCc1ccco1	95%
Cc1[nH]c(C(=O)Nc2cccc(OC3CCNCC3)c2)c(Cl)c1Cl	40.9%
COc1ccc(-c2nc(-c3nc4ccc(OC)cc4[nH]3)cc3c2[nH]c2ccccc23)cc1	59.6%
Cc1ccccc1NC(=O)/C=C/c1ccc(OCCOc2ccc3c(C)cc(=O)oc3c2)cc1	104%
C=C[C@H]1C[C@@H]2C[C@@H]3[C@H]4C/C=C\C(=O)NCCCC5NC(=O)C(=C(O)/C=C/[C@@H]4CC(=O)[C@H]3[C@@H]2[C@H]1C)C5=O (stereo not given in full)	-29.9% (active)
C=C(CNCCO)[C@@H]1CC[C@]2(CO)CC[C@]3(C)[C@H](CC[C@@H]4[C@@]5(C)CCC(NCCO)C(C)(C)[C@@H]5CC[C@]43C)[C@@H]12 (stereo not given in full)	51%
CCN(CC)CCCC(C)NCC(=O)NC(c1ccc2c(c1)OCO2)c1cc(Cl)c2cccnc2c1O (stereo not given)	16.6%
Cc1ccccc1Nc1nc(SC(C)C)nc(-c2ccccc2)c1C#N	74.8%
N=C(N)c1ccc(-c2ccc(-c3ccc(Cl)cc3Cl)s2)cc1F	-63.5% (active)
O=C(Nc1ncc(Cc2ccc(Cl)cc2)s1)C1=NCCCCN1	102%
CCOc1ccc(NC(=O)Nc2cc(C(C)C)ccc2C)cc1	114%
COC(=O)c1ccc2[nH]c(O)c(C(=Nc3ccc(N(C)C(=O)CN4CCN(C)CC4)cc3)c3ccc4c(c3)OCO4)c2c1	38.3%
COc1cccc(-c2nn(-c3ccccc3)cc2-c2ccnc(NCCNS(=O)(=O)c3ccc(C(F)(F)F)cc3)c2)c1	9.78% (active)
NC(=O)SCC(=O)Nc1ccc(S(N)(=O)=O)cc1	91.4%
O=C(Nc1cccc(-n2cc(-c3ccncc3)c(-c3cc(O)cc(Cl)c3)n2)c1)Nc1ccc(Cl)c(C(F)(F)F)c1	5.22% (active)
COc1ccc(-c2c[nH]c(C(=O)O)c2-c2cc(OC)c(OC)c(OC)c2)cc1	11.8%
Cc1ccc(C2=NN3C(C2)c2cc(Br)ccc2OC32CCN(Cc3ccccc3)CC2)o1 (stereo not given)	105%
OCc1ccccc1F	72.9%
Cc1c(C(N)=O)sc2c1c(=O)n(Cc1ccccc1)c1nnc(SCC(=O)Nc3ccc(Cl)cc3)n21	39.6%
CN(C)CC(=O)Nc1nc(-c2cccc(NS(=O)(=O)c3cccc4c(N(C)C)cccc34)c2)cs1	62%

Structure (SMILES)	growth
COCCN1CCN(Cc2ccc(-c3n[nH]c4c3C(=O)c3c(NC(=O)NN5CCOCC5)cccc3-4)cc2)CC1	-45.1% (active)
CCOC(=O)C(=Cc1ccccc1[N+](=O)[O-])C(=O)OCC	34.3%
CCCCCCCCCCCCC1C/C=C\CCCC(=O)O1 (stereo not given)	127%
CC(=O)Nc1ccccc1-c1n[nH]c(=O)[nH]c1=O	102%
Cc1cc(NCCCNc2ccnc3cc(Cl)ccc23)nc(Nc2ccc(C(=O)N3CCCCC3)cc2)n1	-19% (active)
COc1cc(C(=O)NC(=S)NCc2ccncc2)cc(OC)c1OC	94.2%
CCN(CCCCCCN1CC(=O)N(CCCCCCN(CC)Cc2ccccc2OC)CC1=O)Cc1ccccc1OC	84%
CCCCCCCCCCCCCCCCNCCC[C@@H](C)[C@H]1CC[C@H]2[C@@H]3[C@H](OCCCN)C[C@@H]4C[C@H](OCCCN)CC[C@]4(C)[C@H]3C[C@H](OCCCN)[C@]12C	-55.2% (active)
O=C(O)c1ccc(S(=O)(=O)O)cc1	103%
COc1cc(CSc2nc3ccc(Cl)cc3c(=O)n2Cc2ccccc2)cc(OC)c1OC	-13.1% (active)
CCN(CC)CC(=O)Nc1c(C)ccc(N)c1C	95.8%
O=C(Nc1cc(Nc2ncccc2-c2ncnc3nc[nH]c23)ccc1F)c1cc(C(F)(F)F)cc(C(F)(F)F)c1	-24.9% (active)
COc1ccc(CCN2C(=O)/C(=C/c3ccc(C4Oc5ccccc5C5CC(c6ccccc6)=NN54)cc3)SC2=S)cc1 (stereo not given)	118%
c1csc(-c2c3ccc(=[N+]4CCCCC4)cc-3oc3cc(N4CCCCC4)ccc23)c1	-90% (active)
CCCCCCCCCCCCCC1=NCC[N+]1(CCO)Cc1ccccc1 (stereo not given)	-81.2% (active)
CC(C)c1ccc(-c2cnc3nonc3n2)cc1	21%
CC(=O)c1nn(-c2ccc(C)cc2)cc1C(=O)c1cc2c(ccc3ccccc32)oc1=O	118%
CCN(CC)c1ccc2c(c1)Oc1nc(N)c(C#N)c(N)c1C2Sc1ccc(C)cc1 (stereo not given)	-88.4% (active)
CCOC(=O)c1cc(C(=O)c2ccc(OC)c(OC)c2)n2ccncc12	99.5%
COc1cc(-c2nc3ccc(-c4nnc(SCC(=O)Nc5ccc(C(=O)/C=C/c6ccc(Cl)cc6)cc5)o4)cc3[nH]2)cc(OC)c1OC	93%
